Bioassay records deposited in PubChem by National Center for Advancing Translational Sciences (NCATS).
Gal4-VP16 FLuc = VP16 counterscreen qHTS for inhibitors of ROR gamma transcriptional activity | AID 2546, 2010 | Drosophila S2 Gal4-VP16 UAS-luciferase, luminescence, 20 h | 3.5% of 310,000 active | Potency, µM (highest dose often 53.6 µM), without a hit: top-dose activity, negative = inhibition, usual class: inhibitors;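 further: Gal4-VP16 expression switched on by copper sulfate through the metallothionein promoter; nearly all actives have a fitted effect of over 50% in size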
KinaseGlo FLuc = Counterscreen for Luciferase (Kinase-Glo TM) Inhibition | Luciferin 4-monooxygenase (Photuris pensylvanica), Q27757 | Kinase-Glo luciferase, ATP luminescence, 8 min | Potency, µM (series often up to 38.3 µM), inactives show at the highest dose activity change, negative = inhibition, most hits filed as inhibitors | 0.28% of 200,000 active; further: nearly all actives have a fitted effect of over 60% in size
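Compounds were added to a substrate mix at pH 7.2 (50 mM imidazole, 10 uM ATP, within the enzyme's linear range), followed by Kinase-Glo detection reagent; luminescence was measured after 8 minutes at ambient temperature.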
RORgamma inh = qHTS for inhibitors of ROR gamma transcriptional activity. Nuclear receptor ROR-gamma (Mus musculus), P51450. Drosophila S2 Gal4-RORgamma UAS-luciferase reporter, 20 h. Potency, µM (series often up to 53.6 µM), for the others: top-dose activity change, negative = inhibition, usual class: inhibitors. 5.4% of 310,000 active; further: nearly all actives have a fitted effect of over 60% in size
Target sequence (P51450 whole entry, looked up, the tested form may be a part): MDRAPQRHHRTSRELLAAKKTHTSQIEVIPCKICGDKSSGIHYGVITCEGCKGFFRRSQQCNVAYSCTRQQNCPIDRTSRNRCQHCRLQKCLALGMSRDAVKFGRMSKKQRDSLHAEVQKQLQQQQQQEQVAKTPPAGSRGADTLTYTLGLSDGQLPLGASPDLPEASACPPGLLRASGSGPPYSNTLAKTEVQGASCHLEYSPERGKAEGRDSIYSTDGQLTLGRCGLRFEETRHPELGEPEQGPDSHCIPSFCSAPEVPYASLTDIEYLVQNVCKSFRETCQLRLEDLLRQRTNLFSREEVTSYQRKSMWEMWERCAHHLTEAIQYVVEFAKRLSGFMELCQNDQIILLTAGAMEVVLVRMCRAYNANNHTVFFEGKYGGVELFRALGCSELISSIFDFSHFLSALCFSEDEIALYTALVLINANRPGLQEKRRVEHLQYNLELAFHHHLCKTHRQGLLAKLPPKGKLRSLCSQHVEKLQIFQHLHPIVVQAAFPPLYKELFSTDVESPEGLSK
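Using a luciferase readout, inhibitors were identified by reduced reporter activity in Drosophila cells coexpressing a copper-inducible Gal4–ROR gamma fusion and UAS-driven Photinus luciferase, incubated 20 hr after 700 uM copper sulfate.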
An asterisk follows results filed as active; ? = inconclusive; nt = no result given; [ ] = remark or other dose. Sampled rows, rich in hits. Any-hit rate of the full collection: about 6.2%. The call rests on the fitted dose curve; in most records, active means well fitted curve in the direction sought with a large enough effect; inconclusive means small, poorly fitted or top-dose-only effect, or another doubt; inactive means no such curve, though single readings can be large; an effect the other way counts as inactive or inconclusive. On the % scale 0 is the no-effect control and ±100 the full control effect; potency means the concentration at half of the fitted maximal effect.

SMILES	Gal4-VP16 FLuc	KinaseGlo FLuc	RORgamma inh
COc1ccc(C(=O)NCC(=O)OCc2ccccc2F)cc1	-21%	-1%	19%
COCCNC(=O)C(C(=O)c1ccc(F)cc1)n1cc(C)ccc1=O (stereo not drawn)	-2%	2%	-17%
S=C(NCCc1ccccn1)Nc1ccc(Cl)c(Cl)c1	7.1µM*	1%	5.6µM*
Cc1ccc[n+](CC(=O)/C=C2\N(C)c3ccccc3C2(C)C)c1	-13%	1%	?
N#Cc1ccc(-c2csc(NNC(=O)c3ccc(Br)cc3)n2)cc1	?	-1%	5µM*
Cc1ccc2sc(NNC(=O)c3cc(=O)c4ccccc4o3)nc2c1C	-12%	nt	-10%
Cc1ccc(C(=O)O)cc1	0%	nt	-16%
COc1cc(/C=N\NC(=O)C(C)(C)O)ccc1OC/C=C/c1ccccc1	?	nt	35µM*
CCC(=O)NC(=S)Nc1ccc(NC(=O)COc2ccccc2)cc1	?	2%	-36%
CC(=O)NCc1ccc(C(=O)CCl)s1	7.1µM*	-2%	11µM*
O=S(=O)(c1ccccc1)N1CCC2(CCCN(c3ccncc3)C2)CC1	?	1%	43%
NC1=NC(c2ccccc2)=NC1(NC(=O)c1ccccc1)C(Cl)Cl (stereo not drawn)	1%	nt	18%
O=C(CCN1CCCCC1)N/N=C/c1c[nH]c2ccccc12	6%	nt	13%
Cc1ccccc1NC(=O)c1snc2c(=O)[nH]cnc12	-20%	-2%	10%
O=C(CSc1nc2ccc(Cl)cc2[nH]1)N1CCN(C(=O)c2ccco2)CC1	23%	0%	33%
c1ccc(CNc2oc(-c3ccccc3)nc2-c2cccc3ccccc23)cc1	-9%	-2%	3%
CCOC(=O)c1c(NC(=O)COC(=O)c2ccncc2)sc(C)c1C	-10%	-5%	-1%
CCN(CC)c1ccc(C(=O)NC(=S)N2CCN(Cc3ccc4c(c3)OCO4)CC2)cc1	7.1µM*	-4%	6.3µM*
CSCCC(NC(=O)c1cccc(C)c1)C(=O)Nc1sccc1C(N)=O (stereo not drawn)	7%	nt	26%
O=C(CCCn1c(=S)[nH]c2ccsc2c1=O)Nc1ccc2c(c1)OCO2	-19%	0%	13µM*
CC(c1n[nH]c(=S)n1Cc1ccccc1)N(C)C (stereo not drawn)	?	0%	1.8µM*
CCn1c(-c2ccccc2)ccc(C#N)c1=O	-7%	2%	-13%
COc1ccc(OCC(=O)NNC(=O)c2ccccn2)cc1	?	0%	13µM*
COc1ccc(/C=N/NC(=O)CNC(=O)COc2ccccc2)cc1	7%	-2%	2%
C/C(=N\NC(=O)c1ccn[nH]1)c1cn(C)nc1C	-14%	-27%	-25%
SMILES	Gal4-VP16 FLuc	KinaseGlo FLuc	RORgamma inh
CS(=O)(=O)N1CCN(c2ccc(NC(=S)NC(=O)c3cccs3)cc2)CC1	-12%	0%	6%
CCOc1ccc(OCCN2CCCCC2)cc1	-3%	-1%	-11%
O=C(Nc1nc(=O)c2ccccc2s1)c1ccccc1	6.3µM*	-4%	7.1µM*
O=C(CN1CCN(Cc2ccccc2)CC1)Nc1ccccc1-c1ccccc1	-24%	-1%	-32%
O=C(O)C(Cc1ccc(Cl)cc1)Sc1nc2ccccc2[nH]1 (stereo not drawn)	-1%	nt	-2%
CCc1ccc(C(=O)C(C)CN2CCCCC2)cc1 (stereo not drawn)	5%	nt	-1%
S=C(NCc1ccccc1)Nc1ccc(Oc2ccccc2)cc1	14µM*	nt	13µM*
CCOc1cc(C)c(-c2onc(C(F)(F)F)c2-c2csc(C)n2)c(O)c1	11µM*	-5%	12%
Cc1ccccc1C(=O)NC(=S)N(C)CCc1ccccn1	?	-4%	7.1µM*
COc1ccc(Cl)cc1S(=O)(=O)Nc1ccc(Cl)cn1	3%	nt	3%
CCCN=C(C)C1=C(O)c2ccccc2C1=O	-7%	-1%	2%
O=C(O)c1ccccc1-c1ccc(C(F)(F)F)cc1	1%	nt	4%
C=CCNC(=S)Nc1sc2c(c1C(N)=O)CCCC2	?	nt	11µM*
